The panel holds about 83,000 compounds, 20% with a hit somewhere; the sample as a whole holds those more often.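 Testing used 96-well plates and a 48-hour single-concentration exposure. Example: -40 means 40% of the starting cells died.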 Unmarked numbers belong to inactive results. Calls of active or inactive are those of the source. How the source made its calls: active means growth percent below 10; inactive means the rest.

The assay deals with MDA-MB-435 melanoma. The assay can be described thus: NCI-60 one-dose screen, 48 h (100 = growth as untreated, 0 = no growth, -100 = all killed). The settings on record: 10 µM unless noted.
As for `CC(C)(CO)N(CCO)CCO`, the growth is 108%.

For `CCCCCCCCn1ccc2cc(NC(=O)Cn3cc(CN4CCCCCC4)nn3)ccc21`, the growth was -85.3% (active).

In the case of `COc1cc2cc(Oc3ccc(NC(=O)Nc4ccccc4)cc3)c(C)nc2cc1OCCN1CCCCC1`, the growth was 61.8%.

Regarding `CN1CCN(CCCOC(=O)c2c3c(n4ccccc24)C(=O)c2ncccc2C3=O)CC1`, the growth was -40.4% (active).

`Cc1ccc2[nH]c(-c3ccc(S(C)(=O)=O)cc3)c(/C=N/N=C(N)N)c2c1`: the growth was -21.9% (active).

Regarding `COc1ccc(C/C(C)=C(\c2ccc(O)cc2)c2ccc(OCCN3CCCC3)cc2)cc1`, the growth is 103%.

For the molecule `CC1(C)C2CC=C(/C=N/NC(=O)C3CCC(=O)N3)C1C2` (stereo not given), the growth was 106%.

Take `COc1ccc2cc(-c3ccc(-c4ccc(C(=N)N)s4)s3)ccc2c1`: the growth was 0.918% (active).

As to `Cc1nc2sc(C(=O)Nc3ccccc3)c(N)c2cc1C(=O)/C=C/c1ccccc1`, the growth is -38.2% (active).

As for `O=C1/C(=C/c2ccc(C(F)(F)F)cc2)COc2ccc(O)cc21`, the growth is 87.7%.

With `Cc1[nH]c(C(=O)Nc2ccc(C(N)=O)cc2NC(C)C)c(Cl)c1Cl`, the growth was 101%.

Consider `Oc1c(CN2CCCC2)cc(COCc2ccccc2)c2cccnc12`, for which the growth is 33.5%.

Consider `CCCCCCCC/C=C\CCCCCCCCOc1ccccc1CC(=O)NCC[N+]1(C)CCCCC1`, for which the growth was 41.5%.

Consider `O=C1Nc2ccc(F)cc2/C1=C\c1nc(-c2ccccc2F)n2ccccc12`, for which the growth was 101%.

Turning to `CN(C)Cc1ccc(C(=O)Nc2ccc3ncnc(Nc4ccc(Oc5cccc(F)c5)c(Cl)c4)c3c2)cc1`, the growth was -89.4% (active).

For the origin of these results see PubChem BioAssay (NCI).
